FBW7 activator: activators of human E3 ligase FBW7 | Q969H0 | AlphaScreen FBW7–phospho-cyclin E peptide binding, activator screen | normalized activity (activation), % at 26.1 µM | 650,000 compounds, 0.13% hits | AID 1259310; in the data active = normalized activity above about 1.9%;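 also: purified mutant Fbw7 with reduced substrate affinity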
Target sequence (Q969H0 whole entry, looked up): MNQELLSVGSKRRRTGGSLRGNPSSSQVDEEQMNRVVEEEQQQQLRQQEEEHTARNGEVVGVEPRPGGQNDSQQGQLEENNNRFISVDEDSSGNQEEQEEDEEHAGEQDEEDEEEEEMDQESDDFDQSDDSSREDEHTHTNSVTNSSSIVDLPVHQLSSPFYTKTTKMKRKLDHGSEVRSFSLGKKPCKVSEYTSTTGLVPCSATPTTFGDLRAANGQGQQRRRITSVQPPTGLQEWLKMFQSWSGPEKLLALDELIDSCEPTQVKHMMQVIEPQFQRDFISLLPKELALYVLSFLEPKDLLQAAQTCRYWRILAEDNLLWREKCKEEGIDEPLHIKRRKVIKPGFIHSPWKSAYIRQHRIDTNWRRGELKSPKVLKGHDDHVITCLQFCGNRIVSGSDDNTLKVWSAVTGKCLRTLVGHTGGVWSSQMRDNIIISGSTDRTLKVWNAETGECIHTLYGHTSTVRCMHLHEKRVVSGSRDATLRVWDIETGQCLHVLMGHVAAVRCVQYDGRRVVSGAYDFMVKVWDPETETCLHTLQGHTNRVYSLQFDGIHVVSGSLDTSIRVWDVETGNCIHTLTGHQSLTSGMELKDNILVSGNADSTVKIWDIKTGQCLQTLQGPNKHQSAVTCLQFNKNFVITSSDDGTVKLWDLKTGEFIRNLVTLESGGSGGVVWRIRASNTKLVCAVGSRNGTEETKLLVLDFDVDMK
MITF inh: human MITF inhibition, primary screen. O75030. AlphaScreen MITF homodimerization, bead proximity signal. 650,000 compounds, 0.91% hits. inhibition, % at 2.6 µM; in the data active = inhibition above about 50%;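 also: 0% = vehicle wells with protein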
GPR151 activ: activators of human GPR151; PathHunter beta-arrestin GPR151 cells, luminescence; activation, % at 11.2 µM; 650,000 compounds, 1% hits; in the data active = activation above about 4.9%;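 also: 0% = median of compound wells and 100% = cells with positive control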
TEAD-YAP inh: TEAD-YAP interaction inhibition. HEK-TIYL cells, TEAD-Gal4/YAP UAS-luciferase luminescence. inhibition, % at 9.12 µM. 640,000 compounds, 1.4% hits; in the data active = inhibition above about 32%;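 also: 0% = median of test compound wells and 100% = reference inhibitor wells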
* marks the source's active call; other numbers are inactive results. This is a sample that favours compounds with a hit; in the whole collection about 3.5% have one here.

SMILES	FBW7 activator	MITF inh	GPR151 activ	TEAD-YAP inh
CC(=O)N/N=C(\C)c1ccc(-n2cnnn2)cc1	0	4	2	-69
CCc1ccccc1-n1c(C)cc(/C=C2/C(=N)N3C=CSC3=NC2=O)c1C	0	9	-1	62*
CC(C)CN1CCN(C(=O)c2ccco2)CCC1=O	0	-5	1	5
CCn1c(=NC(=O)c2ccco2)sc2cccc(F)c21	0	5	1	-36
Cc1ccc(NC(=O)Nc2cc(C)ccn2)cc1	0	4	0	-26
Cc1ccc(OCC(O)CN(CCO)CCO)cc1 (centres undefined)	0	-19	1	-2
CSc1ccc2nc(N3CCN(C(=O)c4c(C)cnn4C)CC3)sc2c1	0	-22	0	44*
Cc1ccc(C(=O)C[n+]2cc(-c3ccc(C)cc3)n3c2CCCCC3)cc1	0	10	-1	86*
C=CCOC(=O)c1[nH]c2c(c1C)C(=O)CC(c1cc(OC)c(OC)c(OC)c1)C2 (centres undefined)	0	-4	0	43*
COc1ccc(-c2noc(CN(Cc3c(C)nn(C)c3C)C(C)C)n2)c(OC)c1OC	0	0	0	59*
COc1ccc(C(=O)[C@@H]2[C@@H](c3cccs3)C(C#N)(C#N)[C@H]3C=Cc4ccccc4N23)cc1	0	9	1	55*
CCc1ccc(NC(=O)c2cnn3ccccc23)cc1	0	4	-5	89*
CC(C)n1cnc2c(NC3CC3)nc(Nc3nccc4ccccc34)nc21	0	6	2	14
CC(=O)Nc1cc(N2C(=O)C3C4C=CC(C4)C3C2=O)ccc1Cl (centres undefined)	0	-16	2	-3
O=C(NCc1ccc(F)cc1)c1ccc(N2CC3CC(C2)c2cccc(=O)n2C3)c(NC(=O)c2ccc(F)cc2)c1 (centres undefined)	0	3	1	84*
C=CCNC(=S)N/N=C/c1ccc(O)cc1	1	-4	3	9
CCCc1cc(=O)[nH]c(SCC(=O)Nc2cc3oc4ccccc4c3cc2OC)n1	0	-11	-1	10
CCc1nc(C(N)=O)c2[nH]c(=O)n(-c3ccc(F)cc3)c2n1	0	5	1	3
COCC1CCCCN1C(=O)CC1(c2ccccc2C)CC(=O)N(C2CCCC2)C1=O (centres undefined)	0	-10	1	-35
c1ccc(CNc2ccnc(-c3ccccc3)n2)cc1	0	-8	0	-11
Cc1ccc(C(=O)COC(=O)c2ccc(Br)o2)cc1	1	14	0	1
O=C(O)c1c[nH]c2c(Cl)c(Cl)ccc2c1=O	-1	32	1	-5
CC(C)c1ccc(C(NC(=O)C2CCCCC2)c2ccc3cccnc3c2O)cc1 (centres undefined)	1	5	2	19
CNC(=O)CSc1nnc(CNC(=O)c2ccc(C(C)(C)C)cc2)o1	0	-4	1	-4
COc1cccc(NC(=O)c2cc(C(C)C)n(-c3nc4ccccc4s3)n2)c1	0	-11	0	48*
SMILES	FBW7 activator	MITF inh	GPR151 activ	TEAD-YAP inh
O=C(COc1ccc(Br)cc1Cl)Nc1ccccc1	0	14	-1	54*
O=C(Nc1ccc(Cc2ccncc2)cc1)c1ccc(Oc2ccc(C(=O)Nc3ccc(Cc4ccncc4)cc3)cc2)cc1	0	6	0	62*
Cc1ccc(Nc2nc3nonc3n3nnnc23)cc1C	0	16	-1	-8
C/C(CC(=O)Nc1cccc2ccccc12)=N\NC(=O)C(=O)NCCO	0	6	2	1
O=C(Nc1ccc(CC(=O)N2CCOCC2)cc1)c1ccccn1	0	-1	-6	-42
CCOC(=O)c1c(C)[nH]c(C)c1C(=O)COC(=O)c1ccc2[nH]c(C)c(C)c2c1	0	-6	-1	66*
O=C(Nc1ccc(N2CCCCC2)cc1)C(Cl)(Cl)Cl	0	13	0	-37
CC1(C)CC(=O)C2=C(C1)Nc1ccc3ncccc3c1C2c1cn[nH]c1-c1ccc(F)cc1 (centres undefined)	0	-2	-1	35*
CC(C)(C)OC(=O)NNC(=O)CCCOc1ccccc1	1	9	-1	-2
COC(=O)C1=C(C)OC(N)=C(C#N)C1c1ccccc1C(F)(F)F (centres undefined)	0	-8	-1	2
COc1ccccc1N1CCN(c2c(-c3ccccc3)c(=O)c2=O)CC1	0	-4	-2	67*
COc1ccc(OC)c(NC(=O)C2CCCC2)c1	25*	8	0	-3
COC(=O)C1=CN(Cc2ccccc2OC)C=C(C(=O)OC)C1c1cc(C)ccc1C	1	-26	0	-18
COc1ccc(/C=C/c2nc3ccccc3[nH]2)cc1	0	1	-6	88*
O=C1CCCN1CCCNc1nc(Nc2ccccc2)c2ncn(C3CCCCC3)c2n1	1	-1	-2	64*
Oc1ccc(-c2cnn3c(NCc4cccs4)ccnc23)cc1	0	-29	-1	82*
CN(C)C(=O)c1ccc(S(=O)(=O)NCc2ccncc2)cc1	0	7	0	37*
Cc1ccccc1OCCCn1c(C)nc2ccccc21	0	-16	1	13
NC(=O)c1ccc(-c2nc(Nc3ccccc3)c3ncn(-c4ccsc4)c3n2)cc1	0	16	0	50*
COc1cc(S(=O)(=O)NCc2ccncc2)ccc1Cl	0	17	3	40*
CCOc1ccc2nc(N3CCCC3C(=O)NCCCn3cccn3)nc(C)c2c1 (centres undefined)	0	10	0	7
c1ccc(N=C2NN=C(c3ccccc3)CS2)cc1	0	-7	1	-36
CC1=C(C(=O)Nc2ccc(C)cn2)C(c2cccs2)C2=C(CC(C)(C)CC2=O)N1 (centres undefined)	0	-5	0	58*
CC(C)CNc1nccn2c(-c3cccc4cccnc34)cnc12	0	-12	1	42*
CCOc1cccc(/C=C2\SC(=O)N(CC(=O)Nc3ccc(C)cc3)C2=O)c1O	0	8	-1	12
SMILES	FBW7 activator	MITF inh	GPR151 activ	TEAD-YAP inh
CCSc1nc2sccn2c(=O)c1C(=O)NCc1cccc(OC)c1	0	12	1	-4
OC(CNCCCN1CCOCC1)COC(c1ccc(F)cc1)c1ccc(F)cc1 (centres undefined)	0	36	-1	-1
COc1cccc(NS(=O)(=O)c2cc(F)ccc2CN2C(=O)c3cccnc3C2=O)c1	0	18	3	-4
COc1cccc(C2=CC(c3cc(Br)ccc3F)n3ncnc3N2)c1 (centres undefined)	0	1	0	47*
CCCc1ccc(C2=NNC(=NC)SC2)cc1	0	1	-9	97*
O=C(CC1C(=O)NCCN1Cc1ccc2ccccc2c1)NC1CCOCC1 (centres undefined)	0	7	0	10
O=C(NCCc1ccc(O)cc1)c1csc(Nc2ccc(-n3ccnc3)cc2)n1	0	25	-2	31
CCCOc1ccc(C(=O)NN)cc1OC	1	15	-2	47*

Bioassay records (PubChem BioAssay)
